# Results published in PubChem BioAssay AID1851 (National Center for Advancing Translational Sciences (NCATS), 2009).
# The campaign covered roughly 16,000 compounds. About 2,600 (16%) were called active. Roughly 20% stayed inconclusive and do not appear here. Calls follow the shape of the dose curve; as a rule, active = well fitted curve in the direction sought with a large enough effect; inconclusive = small, poorly fitted or top-dose-only effect, or effect the other way; inactive = no such curve, though single readings can be large or run the other way. These entries were drawn from the full list.
# Target: Cytochrome P450 2D6 (Homo sapiens) (UniProt P10635)
# Assay: Cytochrome panel assay with activity outcomes
# Conditions: recombinant CYP, pro-luciferin dealkylation, luminescence, p450-cyp2d6; series mostly up to 57.1 µM; activity, negative = inhibition: at the top concentration
# % is scaled to controls: 0 for no effect and ±100 for the full control effect.
# Cytochrome P450 2D6 (Homo sapiens), sequence (P10635 whole entry, looked up): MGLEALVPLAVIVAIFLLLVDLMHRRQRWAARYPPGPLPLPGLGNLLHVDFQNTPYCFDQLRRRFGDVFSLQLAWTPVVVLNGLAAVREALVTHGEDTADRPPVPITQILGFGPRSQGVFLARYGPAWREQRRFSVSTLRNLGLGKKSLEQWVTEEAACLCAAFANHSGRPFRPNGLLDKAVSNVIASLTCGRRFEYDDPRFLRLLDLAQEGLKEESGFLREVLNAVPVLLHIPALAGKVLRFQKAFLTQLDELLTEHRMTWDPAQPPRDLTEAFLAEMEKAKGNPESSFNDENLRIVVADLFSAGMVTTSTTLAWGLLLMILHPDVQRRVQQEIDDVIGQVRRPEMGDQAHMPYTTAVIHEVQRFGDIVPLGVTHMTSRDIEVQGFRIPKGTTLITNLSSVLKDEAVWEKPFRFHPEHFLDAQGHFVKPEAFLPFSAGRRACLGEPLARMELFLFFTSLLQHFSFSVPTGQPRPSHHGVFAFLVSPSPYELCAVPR
SMILES,"activity, negative = inhibition",AC50
CSc1nnnc2ccccc12,0.441% [at 11.4 µM] (inactive),–
O=[N+]([O-])c1cc(C(F)(F)F)ccc1NCCCCNS(=O)(=O)c1ccc2ccccc2c1,-21.4% (inactive),–
COC(=O)C1=C(C)NC(C)=C(C(=O)OC(C)C)[C@H]1c1cccc2nonc12,3% [at 25.6 µM] (inactive),–
Cc1nn(C(C)C(=O)N2CCc3ccccc32)c(C)c1[N+](=O)[O-] (stereo not given),-3.76% (inactive),–
CN(C)c1ccc(-c2nc(NCCc3cnc[nH]3)c3ccccc3n2)cc1,–,7.94 µM (active)
N#C/C(=C\c1ccc(O)c(O)c1)C(=O)OCCc1cccs1,–,12.6 µM (active)
CC(=O)Nc1ccc(NC(=O)Cn2c(-c3ccc(F)cc3)cnc2SCC(=O)Nc2c(C)cccc2C)cc1,-9.43% (inactive),–
Cc1cc(N2CCOCC2)ccc1/C=C1\SC(=O)N(C(C)C)C1=O,-6.56% (inactive),–
O=C(O)[C@H](Cc1cc(I)c(O)c(I)c1)C1CCCCC1,10.8% [at 11.4 µM] (inactive),–
C1CCC(N=C(NC23CC4CC(CC(C4)C2)C3)N2CCOCC2)CC1,–,0.631 µM (active)
COC(=O)c1cc(NC(=O)/C=C/c2ccc3c(c2)OCO3)cc(C(=O)OC)c1,-15.2% (inactive),–
CCOC(=O)c1cnn(-c2nc(-c3cccc(F)c3)cs2)c1C(F)(F)F,-12.3% (inactive),–
CS(=O)(=O)N(Cc1cc2ccccc2[nH]c1=O)C1CCCCC1,-8.47% (inactive),–
COC(=O)\C(C(C)=O)=C(/C=C/C=C/C=C/N(C)C)N(C)C,–,inactive
O=C(OCCNC(=O)c1ccc2ccccc2n1)c1ccc(F)cc1,–,15.8 µM (active)
O=C(c1cccc(F)c1)N1CCC2(CC1)CN(c1ccncc1)C2,-4.06% (inactive),–
CC1CN(C(NC(=O)C(C)(C)C)C(Cl)(Cl)Cl)CC(C)O1 (stereo not given),21.1% (inactive),–
CC(C)c1nc2oc3ccccc3c(=O)c2c(=O)n1-c1ccccc1,1.39% (inactive),–
O=C(COc1cccc2ccccc12)N1c2ccccc2CCc2ccccc21,-6.12% (inactive),–
Cn1cc(C(=O)c2ccc(Cl)cc2Cl)cc1C(=O)O,11.2% (inactive),–
COc1cc(NC(=O)c2ccccc2)c(OC)cc1NC(=O)CN1CCN(c2ccccn2)CC1,-3.63% (inactive),–
COc1ccccc1CN1CC[C@@]2(CCCN(C(=O)c3c(C)noc3C)C2)C1,15.2% (inactive),–
Cn1cnnc1SCC(=O)OCN1C(=O)c2ccccc2C1=O,21.6% (inactive),–
CO[C@H]1OC[C@@]2(C)[C@@H]3C4=C(CN2C(=O)OC(C)(C)C)[C@H](C)[C@H](CO)[C@H](CO)[C@H]4CC[C@H]13,-0.655% (inactive),–
CCc1ccc(OCC(=O)NNC(=O)CSc2ncnc3sc(C)c(C)c23)cc1,1.22% (inactive),–

SMILES,"activity, negative = inhibition",AC50
Cn1nc(C(F)(F)F)c(/C=N/OC(=O)c2ccccc2Cl)c1SCc1ccc(Cl)cc1,-27.3% (inactive),–
COc1ccc(/C=N/NC(=O)CCc2ccccc2)cc1O,-15.1% (inactive),–
c1csc(CNc2nc(-c3ccoc3)nc3ccccc23)c1,–,3.98 µM (active)
CCN1C(=O)C(O)(CC(=O)/C=C/C=C/c2ccccc2)c2ccccc21 (stereo not given),-17.9% (inactive),–
COC(=O)CSc1cc(C(F)(F)F)nc(-c2ccccn2)n1,6.24% (inactive),–
CC1(C)O[C@H]2[C@@H](c3[nH]nc4c(=O)[nH]c(=O)[nH]c34)OC[C@H]2O1,17% [at 11.4 µM] (inactive),–
Nc1nc(Sc2ccc([N+](=O)[O-])c3nonc23)c2[nH]cnc2n1,3.81% [at 11.4 µM] (inactive),–
COc1ccc(-n2c(CNc3ccc(C)cc3)nnc2SCC(=O)Nc2nc(-c3ccccc3)cs2)cc1,-1.16% (inactive),–
Nc1nc2c(ncn2COCCO)c(=O)[nH]1,–,inactive
CCNc1ncc2nc(-c3cn(C)c4ccccc34)c(=O)n(CCC#N)c2n1,–,3.98 µM (active)
CCC/C=C(\CCC)C(NS(=O)(=O)c1cccc2cccnc12)c1ccc(C(=O)OC)cc1 (stereo not given),-12% (inactive),–
O=C(c1ccc2c(c1)N(Cc1ccccc1)C(=O)CS2)N1CCOCC1,-12.1% (inactive),–
Cc1sc2c(c1C)c(=O)n(-c1ccccc1)c1nnc(C)n21,-7.69% (inactive),–
Cc1ncc(N=Nc2ccccc2Cl)c(-c2ccccc2)n1,-18.5% (inactive),–
N/C(CC(=O)Nc1cc(C(F)(F)F)ccc1Cl)=N\O,2.47% [at 11.4 µM] (inactive),–
CCn1c(SCc2ccc(C(=O)Nc3nccs3)cc2)nnc1-c1ccc(NC(C)=O)cc1,-29.1% (inactive),–
O=C(O)c1nnsc1-c1ccc(-c2snnc2C(=O)O)cc1,-3.33% [at 11.4 µM] (inactive),–
NC(=O)c1ccc(NC(=O)C2CCCO2)cc1 (stereo not given),-1.89% (inactive),–
Cc1cc2c(=O)[nH]c(N)nc2nc1C,14.7% [at 11.4 µM] (inactive),–
CC1=NN(c2ccccc2)C(=O)/C1=C\c1c(C)[nH]n(-c2ccccc2)c1=O,7.79% (inactive),–
COc1cccc(Cn2c(=O)c(-c3cccc(C#N)c3)nc3cnc(Nc4ccccc4)nc32)c1,0.752% (inactive),–
O=S(=O)(c1ccccc1)N1CCC2(CC1)CN(Cc1ccccc1)C2,–,0.158 µM (active)
Cc1cccc(C)c1NC(=O)Nc1ccc(S(N)(=O)=O)cc1,-10.2% [at 11.4 µM] (inactive),–
O=C(NCCc1ccc(Cl)cc1)C1CCN(S(=O)(=O)N2CCC3(CC2)OCCO3)CC1,–,14.1 µM (active)
COC(=O)[C@@]1(Cc2ccc(F)cc2)[C@H]2c3cc(C(=O)N(C)C)n(Cc4c(CO)[nH]cc(C)c4=O)c3C[C@H]2CN1C(=O)c1ccccc1,–,15.8 µM (active)

SMILES,"activity, negative = inhibition",AC50
CN(c1ccc(C(=O)NCc2ccccn2)cc1)S(C)(=O)=O,0.808% (inactive),–
Cc1cnc(CNc2ncnc3ccc(-c4cccc(C#N)c4)cc23)cn1,-4.92% (inactive),–
N[C@@H](C(=O)O)c1ccc(P(=O)(O)O)cc1,–,25.1 µM (active)
Cc1noc(NS(=O)(=O)c2ccc(N/C=C/C(=O)c3ccc4c(c3)OCO4)cc2)c1C,-18% (inactive),–
COc1ccc(C(F)(F)F)cc1N/C=C\c1nnnn1-c1ccccc1,-1.69% (inactive),–
COc1ccc(OC)c(NC(=O)C(CC(=O)O)NCc2ccco2)c1 (stereo not given),10.1% (inactive),–
CC1=C(C(=O)N2CCCCCC2)C2(CCC(C)CC2)OC1=O (stereo not given),-5% (inactive),–
COc1ccc(CN2C(=O)c3ccccc3C(/C=N\OCc3ccc(F)cc3)C2=O)cc1 (stereo not given),-3.7% (inactive),–
CN(C)C(=O)c1ccc(-c2ccc3ncnc(Nc4ccc(F)cc4)c3c2)cc1,–,10 µM (active)
Cc1cccc(NC(=S)NNC(=O)CCn2cc(C)cn2)c1,-3.85% (inactive),–
O=C(O)c1cc(C(=O)C(=O)c2cc(C(=O)O)c(O)c3ccccc23)c2ccccc2c1O,-0.777% [at 11.4 µM] (inactive),–
COCCNc1ccnc(-c2ccccc2C(F)(F)F)n1,2.1% (inactive),–
O=C(c1cnccn1)N1CCC2(CCCN(Cc3nccs3)C2)CC1,–,7.94 µM (active)
Cc1cccc(CNc2ncnc3ccc(-c4c(C)noc4C)cc23)c1,–,15.8 µM (active)
COc1ccc(/C=N/NC(=O)c2cc(-c3ccc(C)cc3C)nc3ccccc23)cc1COC(C)=O,1.39% (inactive),–
CCCCn1cnc2c(cnn2-c2ccc(F)cc2)c1=O,-12.2% (inactive),–
OC[C@H]1O[C@H](n2cnc3c(NC4CCCC4)nc(Cl)nc32)[C@@H](O)[C@@H]1O,6.94% (inactive),–
CN(C)Cc1ccccc1-c1ccc2ncnc(N(C)Cc3ccco3)c2c1,–,2 µM (active)
COc1ccc(S(=O)(=O)N(C)CC(=O)NCc2ccco2)cc1,-21.7% (inactive),–
Cc1cc(C)cc(-n2c(C)cc(C=C(C#N)C#N)c2C)c1,25.6% (inactive),–
O=C1c2ccccc2C(Cc2ccncc2)(Cc2ccncc2)c2ccccc21,0.345% (inactive),–
CN(C)C(=O)c1ccc(-c2nc(-n3ccnc3)c3ccccc3n2)cc1,–,15.8 µM (active)
COC(=O)c1nn(-c2cccc(C(F)(F)F)c2)c(=O)cc1Sc1ccccn1,7.99% (inactive),–
COc1ccc(NC(=S)N(CCc2nc3cc(C)c(C)cc3[nH]2)Cc2cccnc2)cc1,–,11.2 µM (active)
COc1nnc(OC)c2ccccc12,13.1% (inactive),–

SMILES,"activity, negative = inhibition",AC50
O=C(CC(NS(=O)(=O)c1ccc(Cl)cc1)c1ccco1)NCc1ccco1 (stereo not given),–,5.62 µM (active)
O=c1c(-c2ccccc2)nc2cnc(N3CCOCC3)nc2n1C1CC1,-10.2% (inactive),–
COc1ccccc1NC(=O)Nc1nc(-c2cccnc2)nc2ccccc12,-2.94% (inactive),–
O=C(O)CCNc1ncnc2nc[nH]c12,9.14% [at 11.4 µM] (inactive),–
CCCC(=O)Nc1cc(-c2cn3cccnc3n2)ccc1OC,-19.8% (inactive),–
Cc1oc(-c2ccccc2Cl)nc1CSCC(=O)NC1CC1,-21.5% (inactive),–
COc1cccc(C(=O)n2c(SC)nc3cc4c(cc32)OCCO4)c1,-7.63% (inactive),–
CCCNC(=O)OC[C@@H]1O[C@H](CCO/N=C\C[C@H]2C=C[C@H](OC(C)=O)[C@@H](COC(C)=O)O2)C=C[C@@H]1Oc1ccc(OC)cc1,-15.6% [at 11.4 µM] (inactive),–
Cc1ccc(N(C(=O)c2csnn2)C(C(=O)NC(C)(C)C)c2cccs2)cc1 (stereo not given),-13.7% (inactive),–
NCC[C@H](N)C(=O)O,6.66% [at 11.4 µM] (inactive),–
C/C(N)=C(/C#N)C(=O)CSc1nnc(COc2cc(C)ccc2C)o1,0.41% (inactive),–
O=C(O)CSc1ncnc2sc3c(c12)CCC3,-4.52% (inactive),–
O=C(O)/C=C(/C(=O)O)[C@]12CCN3CC4=CCO[C@@H]5CC(=O)N[C@@H]1[C@H]5[C@H]4C[C@H]32,-1.84% [at 11.4 µM] (inactive),–
CC(=O)N1CCC2(CCN(Cc3ccncc3)CC2)CC1,-7.43% (inactive),–
CCOC(=O)c1[nH]c(C(=O)O)c(CCC(=O)OC)c1C,1.16% (inactive),–
CC(C)(C)c1ccc(OCC(=O)NNC(=O)Cc2cccs2)cc1,-9.25% (inactive),–
O=C(O)c1ccc(C(=O)O)c(C(=O)O)c1.[NH-][C@@H]1CCCC[C@@H]1[NH-].[Pt],7.05% [at 11.4 µM] (inactive),–
N[C@@H](CSS(=O)(=O)O)C(=O)O,-1.36% (inactive),–
COc1ccccc1NC(=O)Nc1nnc(-c2ccco2)s1,-1.54% (inactive),–
O=C(N/N=C/c1ccc(Br)s1)c1ccccc1[N+](=O)[O-],-16.7% (inactive),–
O=c1nc2ccccc2c2n1C[C@H](CN1CCN(c3ccccc3)CC1)N2,-11.1% (inactive),–
Cc1ccccc1-c1ccc2ncnc(-n3ccnc3)c2c1,–,25.1 µM (active)
O=S(=O)(c1ccccc1)N1CCC2(CC1)CN(C(c1ccccc1)c1ccccc1)C2,–,2.51 µM (active)
N[C@@]1(C(=O)O)CN[C@H](C(=O)O)C1,6.38% (inactive),–
Cc1ccc(OCCCC(=O)Nc2ccccc2C(F)(F)F)cc1,-17.2% (inactive),–
